From PubChem BioAssay (NCI)
Compounds without any hit were thinned out: in the full panel of roughly 83,000, 20% have a hit.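 The endpoint reported here, percent growth, reads 100 for growth as untreated, 0 for no net growth and -100 for all cells dead.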 Calls of active or inactive are those of the source. Rule for the calls: active = growth percent below 10; inactive = the rest.

The molecules below were run on MDA-MB-468 breast (assay: NCI-60 one-dose screen, 48 h (100 = growth as untreated, 0 = no growth, -100 = all killed)). Conditions: 10 µM unless noted.

| Compound | growth |
| --- | --- |
| Cc1ccccc1N1C(c2ccccc2)=NNC12C=CC(=O)c1c(O)cccc12 (stereo not given) | 88% (inactive) |
| COc1cc2c(c(OC)c1)C1c3cc(OC)ccc3NC(=O)N1CC2 (stereo not given) | 70.1% (inactive) |
| CCN1CCC(CCOC)(CN2c3ccccc3Sc3ccc(Cl)cc32)C1 (stereo not given) | 16.9% (inactive) |
| Cc1nc(NC(=O)N2CCC[C@H]2C(N)=O)sc1-c1ccnc(C(C)(C)C(F)(F)F)c1 | 6.59% (active) |
| NCCCOc1cc2ccccc2cc1C(=O)Nc1ccc(Cl)cc1OC(=O)c1cc2ccccc2cc1OCCCN | -86% (active) |
| Cc1nnc(Nc2ccc(NC(=O)Nc3ccc(Cl)cc3)cc2)c2ccccc12 | 6.44% (active) |
| COc1ccc(-n2c(=O)c3ccccc3n(Cc3ccc(C(=O)NO)cc3)c2=O)cc1 | 3.21% (active) |
| CC1=C(C(=O)Nc2ccccc2)C(c2ccc3c(c2)OCCO3)NC(=O)N1 (stereo not given) | 106% (inactive) |
| Cc1[nH]c(-c2nc3ccccc3[nH]2)c(C)c1C(=O)N1CCc2sccc2C1 | 70.2% (inactive) |
| CCOC(=O)C(CC(c1ccccc1)N1CCCCC1)[N+](=O)[O-] (stereo not given) | 49.7% (inactive) |
| Cc1ccc(Cn2c(O)c(N=NC(=O)c3ccc(S(N)(=O)=O)cc3)c3ccccc32)cc1 | 100% (inactive) |
| CC(O)Cn1cnc2c1c(=O)n(C)c(=O)n2C (stereo not given) | 78.5% (inactive) |
| C[n+]1cccc(CC(=O)NO)c1 | 88.3% (inactive) |
| CSc1ccc2c(c1)N(C(=O)/C(C#N)=C/c1c[nH]c3ccccc13)c1ccccc1S2 | 12% (inactive) |
| Cn1cnc2c(F)c(Nc3ccc(Br)cc3F)c(C(=O)NOCCO)cc21 | 97.3% (inactive) |
| NC(=O)NS(=O)(=O)c1ccc(N2N=C(C(F)(F)F)CC2c2cc(C(F)(F)F)cc(C(F)(F)F)c2)cc1 (stereo not given) | 70.1% (inactive) |
| O=C(Nc1cccc(-n2cc(-c3ccncc3)c(-c3cc(O)cc(Cl)c3)n2)c1)c1ccc(N2CCOCC2)c(C(F)(F)F)c1 | 26% (inactive) |
| O=C(c1ccccc1)c1c(/C=C/c2ccccc2)c2ccccc2[nH]c1=O | 94.5% (inactive) |
| CC(C)C1=NOC(=O)C1=Cc1cn(-c2cccnc2)nc1-c1ccccc1 | 108% (inactive) |
| N#Cc1c(N)nnn1Cc1cc(=O)oc2c1ccc1ccccc12 | 106% (inactive) |

| Compound | growth |
| --- | --- |
| Cc1cc2ccccc2c[n+]1CC(=O)c1ccc(-c2ccccc2)cc1 | 13.3% (inactive) |
| CC1(C)OC2=C(CC1Br)C(=O)C(=O)c1ccccc12 (stereo not given) | -87.1% (active) |
| CC(C)CCC[C@@H](C)C1CCC2C3CCC4=C/C(=N/OCCN(C)C)CC[C@]4(C)C3CC[C@@]21C (stereo not given in full) | 87.3% (inactive) |
| O=c1oc2ccc(Br)cc2c(=O)n1-c1ccc(Br)cc1F | -11.7% (active) |
| COc1ccc2c(c1)nnn1c3ncccc3c(N=O)c21 | -87.8% (active) |
| Nc1nc(-c2ccnc(Cl)c2)nn1-c1nc2ccccc2s1 | 107% (inactive) |
| CC(C)c1c(C(=O)Nc2ccccc2)c(-c2ccccc2)c(-c2ccc(F)cc2)n1CC[C@@H]1CC=CC(=O)O1 | -48.3% (active) |
| CCOC(=O)CC(=O)CSC1=NC2C(NN1)N(C)C(=O)N2C (stereo not given) | 12.2% (inactive) |
| C#Cc1nc(/C=C\CCCCCCC(=O)NO)cs1 | 23.1% (inactive) |
| OC(c1cccc(C(F)(F)F)c1)c1cnccc1NC1CCCCC1 (stereo not given) | 33% (inactive) |
| N#CC1c2ccccc2C=CN1C(=O)N(c1ccccc1)c1ccccc1 (stereo not given) | 5.11% (active) |
| COC(=O)/C=C1\S/C(=N\NC(=O)c2cc3ccc2/C=C\c2ccc(cc2)/C=C\3)N(Cc2ccccc2)C1=O | 21.1% (inactive) |
| Cc1cc(=O)[nH]c(N/N=C/c2ccccc2O)n1 | 58.1% (inactive) |
| CC1=CC(=O)C(C(C)C)=CC1=Nc1cc(Br)c(O)c(Br)c1 | 44.7% (inactive) |
| CCn1c(Sc2nnc(NC(=O)CSC(=S)N3CCCCC3)s2)nc2c1c(=O)n(C)c(=O)n2C | 98.7% (inactive) |
| Cc1cc(O)ccc1O | 107% (inactive) |
| O=C(NC1CCN(Cc2ccccc2)CC1)c1cc2nc(-c3ccc(Cl)s3)cc(C(F)(F)F)n2n1 | -66.2% (active) |
| O=C1/C=C/[C@@H](O)[C@@H]2C[C@@H](O)C[C@H]2/C=C/CCCCO1 | -36.1% (active) |
| Cc1cc2nc(CC(=O)c3cccc([N+](=O)[O-])c3)c(=O)[nH]c2cc1C | 85.1% (inactive) |
| N#C/C(=C\c1ccc2ccccc2c1)C(=O)Nc1sc2c(c1C#N)CCC2 | 96.8% (inactive) |
